Compounds without any hit were thinned out: in the full panel of roughly 79,000, 15% have a hit. Activity calls are given as the source filed them. No stated cut-off is given here; in the data, active means growth inhibition above about 70%; inactive means the rest.
Key:
[1] = NCI Yeast Anticancer Drug Screen. Data for the rad50 strain (AID 155);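 further: 0% = growth of vehicle-only cultures of the same strain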; settings: S. cerevisiae rad50 strain growth inhibition; at 50.0 µM; active compounds read high
In short: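 A DNA repair-deficient yeast mutant serves as the test organism; compound-induced growth inhibition is calculated against vehicle-treated cells.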

[2] = NCI Yeast Anticancer Drug Screen. Data for the mec2-1 strain (AID 157); settings: S. cerevisiae mec2-1 strain, at 50.0 µM, active compounds read high
In short: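 Mutant yeast (mec2-1) grown with compound; growth inhibition relative to vehicle control reported.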

[3] = NCI Yeast Anticancer Drug Screen. Data for the sgs1 mgt1 strain (AID 161);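 further: 0% = growth of cultures given vehicle only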; settings: S. cerevisiae sgs1 mgt1 strain, at 50.0 µM, active compounds read high
In short: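 Percent growth inhibition was derived by comparing compound-exposed mutant yeast with vehicle-exposed cultures. The strain carries alterations in DNA damage repair.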

[4] = NCI Yeast Anticancer Drug Screen. Data for the cln2 rad14 strain (AID 165);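 further: 0% = growth equal to vehicle treated cultures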; settings: S. cerevisiae cln2 rad14 strain, at 50.0 µM, active compounds read high
In short: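 Readout is yeast growth inhibition versus vehicle-treated controls, using a strain with cln2 and rad14 alterations exposed to compound.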

[5] = NCI Yeast Anticancer Drug Screen. Data for the bub3 strain (AID 167); settings: S. cerevisiae bub3 mutant strain, at 50.0 µM, active compounds read high
In short: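 Inhibition values come from growth of compound-treated mutant yeast normalised to vehicle-treated controls.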

[6] = NCI Yeast Anticancer Drug Screen. Data for the mlh1 rad18 strain (AID 175); settings: S. cerevisiae mlh1 rad18 strain growth inhibition; at 50.0 µM; active compounds read high
In short: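 Genetically defined yeast (DNA repair-deficient) exposed to compounds; growth inhibition determined relative to vehicle.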

Measured: growth inhibition

CCN1c2ccccc2CC(C#N)(CCN(C)C)c2ccccc21 (stereo unspecified)
inactive: [1] 1.5% | [2] 5.45% | [3] 2.65% | [4] -10.8% | [5] 6.95% | [6] -0.35%

CCCn1cnc2c(NN=O)ncnc21
inactive: [1] -42% | [2] -13.2% | [3] -51.6% | [4] -23.2% | [5] -9.35% | [6] -45.5%

CC(=O)C1C(=O)C(=O)N(c2ccccc2C)C1=O (stereo unspecified)
inactive: [1] -25.6% | [2] -20.6% | [3] -13.8% | [4] 9.45% | [5] -24.9% | [6] -25.4%

O=Cc1ccccc1[N+](=O)[O-]
inactive: [1] 18.9% | [2] -8.35% | [3] 15% | [4] 14.2% | [5] 6.75% | [6] 17.9%

NC(=O)Cc1cc2c(cc1CO)OCO2
inactive: [1] 3.85% | [2] 1.8% | [3] 2.45% | [4] 7.9% | [5] -13.3% | [6] 5.55%

Oc1ccc(Cl)cc1C1=NC(/N=C\c2ccccc2)=NC(c2ccccc2)C1 (stereo unspecified)
inactive: [1] -0.7% | [2] -4.05% | [3] -43% | [4] -8.1% | [5] -36.8% | [6] -45%

O=C(O)c1ccc([N+](=O)[O-])cc1OCc1ccccc1
inactive: [1] 13.4% | [2] -5.1% | [3] 12.9% | [4] -39% | [5] -3.4% | [6] 3.95%

COC(=O)C1CCC(=O)N1CN(C(C)=O)c1cc(OC)ccc1OC (stereo unspecified)
inactive: [1] 14.9% | [2] -0.05% | [3] 2.85% | [4] 6.45% | [5] -5.15% | [6] -50.1%

Cc1ccc(C2(C)CC/C(=N/N=C3/CCC(C)(c4ccc(C)c(C)c4)c4cc(C)c(C)cc43)c3cc(C)c(C)cc32)cc1C (stereo unspecified)
inactive: [1] -17% | [2] -13.8% | [3] -27.9% | [4] -40.6% | [5] -11.4% | [6] -12.4%

C[N+](C)(CC(=O)Nc1ccc(Cl)cc1)Cc1ccc2c(c1)CCCC2
active: [1] 99.5% | [2] 99.8% | [3] 99.8% | [4] 99% | [5] 99.3% | [6] 99.7%

Cc1ccc(Cl)c(NC(=O)c2ccccc2Cl)c1
inactive: [1] 6.2% | [2] 8.2% | [3] 18.8% | [4] -8% | [5] 12.4% | [6] 30.9%

O=C1C(O)=C(Cl)C(=O)C(O)=C1Cl.[Zn+2]
inactive: [1] -40.5% | [2] -25.8% | [3] -10.2% | [4] -9.1% | [5] -16.9% | [6] -26.8%

CCCCC(C(=O)O)C(C)CC (stereo unspecified)
inactive: [1] 35% | [2] 12.2% | [3] 18.8% | [4] 22.3% | [5] 36.5% | [6] 29.6%

COC(=O)c1cnc2nc(N3CCOCC3)[nH]n2c1=O
inactive: [1] 8.3% | [2] -0.3% | [3] -1.25% | [4] 4.1% | [5] -4.7% | [6] -10.5%

COc1cc2c(cc1OC)C[N+]1(C)CCc3cc(OC)c(OC)cc3C1C2 (stereo unspecified)
inactive: [1] -16% | [2] -30.9% | [3] -9.9% | [4] 9.1% | [5] -8% | [6] -5.55%

CC(C)(C)SC(=S)SCC(=O)c1cc2ccccc2o1
inactive: [1] 35.7% | [2] 3.5% | [3] 41.4% | [4] 30.1% | [5] 40.8% | [6] 37.9%

Cc1cc(=O)n(-c2ccc([N+](=O)[O-])cc2)c(C)c1C(=O)O
inactive: [1] 3.25% | [2] -2.4% | [3] 4.85% | [4] -0.15% | [5] 7.9% | [6] -1.65%

CS/C(c1ccccc1)=[N+](/C)[O-]
inactive: [1] 42.6% | [2] 16.5% | [3] 17.3% | [4] -1% | [5] 24.6% | [6] 25.6%

C/C(CC(O)(C(F)(F)F)C(F)(F)F)=N\NC(N)=S
inactive: [1] -30.1% | [2] -14.7% | [3] -12.9% | [4] 9.55% | [5] 7.1% | [6] -9.3%

Nc1ncnc2c1nnn2C1C=CC(COS(N)(=O)=O)C1 (stereo unspecified)
inactive: [1] 12.2% | [2] 3.75% | [3] 3.7% | [4] -6% | [5] 8.25% | [6] 18.6%

Cc1ccc(C(=O)CC2(O)C(=O)Nc3ccccc32)cc1 (stereo unspecified)
inactive: [1] 25.4% | [2] 17.4% | [3] 22.4% | [4] 16.9% | [5] 14.3% | [6] 20.9%

O=C(/C(=C\C(=O)c1cccs1)c1ccsc1)c1ccc(Br)cc1
inactive: [1] 1.2% | [2] -32% | [3] 11.2% | [4] -25.9% | [5] 14.5% | [6] -17.3%

C[C@@H]1C[C@@H]2C(=O)N(c3ccccc3)C(=O)[C@@H]2c2[nH]c3ccc(Br)cc3c21
inactive: [1] 0.2% | [2] -12.6% | [3] 15.8% | [4] 0.25% | [5] -7.95% | [6] -20.1%

Cc1cccc(NC(=O)c2c(Br)c(Br)c(Br)c(Br)c2C(=O)O)c1C
inactive: [1] 26.9% | [2] -18% | [3] 12.7% | [4] 2.85% | [5] 5.4% | [6] -4.3%

COC(=O)c1nc(N)nc(C(=O)OC)c1C(=O)c1cccnc1
inactive: [1] -15.2% | [2] -17.8% | [3] -0.35% | [4] -15.3% | [5] -4.7% | [6] 10.1%

CCc1nc(N)nc(N)c1-c1ccc(Cl)c([N+](=O)[O-])c1
inactive: [1] 4.35% | [2] 4.95% | [3] -8.35% | [4] -7.1% | [5] -31.1% | [6] -13.6%

CCOC(=O)c1ccc(NC(=O)CCCCCCCCC(=O)Nc2ccc(C(=O)OCC)cc2)cc1
inactive: [1] 7.5% | [2] -5.6% | [3] -0.85% | [4] -8.45% | [5] -2.1% | [6] -6.95%

O=C(/C=C/c1ccc(O)c(O)c1)OC1CC(O)(C(=O)O)CC(O)C1O (stereo unspecified)
inactive: [1] 4.75% | [2] 5.9% | [3] 7.85% | [4] 11.4% | [5] -2.75% | [6] 17.7%

NC(Cc1ccc(S(=O)(=O)O)cc1)C(=O)NC(CCCCNC(=O)NCCCCC(NC(=O)C(N)Cc1ccc(S(=O)(=O)O)cc1)C(=O)NC(Cc1ccc(S(=O)(=O)O)cc1)C(=O)O)C(=O)NC(Cc1ccc(S(=O)(=O)O)cc1)C(=O)O (stereo unspecified)
inactive: [1] -11.7% | [2] -3.8% | [3] 8.45% | [4] -8.65% | [5] 22.6% | [6] 14.2%

CC[N+]1(C)CCC(O)(c2ccccc2)C(C(=O)c2ccccc2)C1 (stereo unspecified)
inactive: [1] 3.5% | [2] -6.1% | [3] -5.55% | [4] 34.1% | [5] 6.1% | [6] 11.3%

Cc1nc(Cc2n[nH]c(C)n2)n[nH]1
inactive: [1] 14.4% | [2] -6.65% | [3] 11.9% | [4] 15.2% | [5] 3.4% | [6] 14.3%

COc1ccc(Br)cc1/C=N/N=C/c1cc(Br)ccc1OC
inactive: [1] -0.2% | [2] -21.6% | [3] 1.5% | [4] 20.9% | [5] 21.5% | [6] 23.4%

CC1=CC(C)(C)NC(=S)N1CCO
inactive: [1] 1.95% | [2] -18.6% | [3] 25.3% | [4] 13.4% | [5] 1.15% | [6] 32.3%

CC(O[Si](C)(C)C(C)(C)C)[C@H](NC(=O)OCC(Cl)(Cl)Cl)C(=O)O (stereo partly specified)
inactive: [1] -9.6% | [2] -27.8% | [3] -17.1% | [4] 26.1% | [5] -45% | [6] -14.8%

O=C1c2ccccc2CC1(c1ccccc1)c1ccccc1
inactive: [1] 15.1% | [2] -5% | [3] -6.6% | [4] 10.5% | [5] -9.85% | [6] -7.5%

CCCCCCCCCCP(=O)(O)CCCCCCCCCC
inactive: [1] 8.3% | [2] -3.8% | [3] 9.9% | [4] -144% | [5] 21.7% | [6] -16.3%

CCOC(=O)C1=CCOc2cc(N(C)C)ccc21
inactive: [1] -9.25% | [2] 9.15% | [3] -1.25% | [4] 32.4% | [5] 8.75% | [6] -6.9%

N#CC1C(=O)NC(=O)C(C#N)C12CCCC2 (stereo unspecified)
inactive: [1] -3.65% | [2] -9.2% | [3] 5.25% | [4] -22.2% | [5] 10.9% | [6] 10.7%

O=C(O)C(C1=CCCCC1)C1(O)CCCCC1 (stereo unspecified)
inactive: [1] -9.15% | [2] -5.45% | [3] 17.6% | [4] -5.85% | [5] -0.65% | [6] 12.7%

O=S(c1ccc(O)cc1)c1ccc(O)cc1
inactive: [1] -24.2% | [2] -4.95% | [3] 0.55% | [4] 1.35% | [5] -1.1% | [6] -2.35%

CO[C@H]1C=C[C@]23c4cc5c(cc4CN(CC2O)[C@@H]3C1)OCO5 (stereo partly specified)
inactive: [1] 8.65% | [2] -11.7% | [3] 26.4% | [4] 12.6% | [5] 2.55% | [6] -20.9%

Reference: PubChem BioAssay (NCI)
